Inconclusive results are not listed. Active and inactive are the calls of the source. Rule for the calls: active = hit-call score of the fitted dose curve at least 0.9, where 1 is the maximum; inconclusive = response in the unintended direction; inactive = score below 0.9.

Test [1] has as its target human Adrenergic, Beta 3 Receptor (Adrb3), ADRB3 (gene 155) (UniProt P13945). Briefly: NVS_GPCR_hAdrb3: NovaScreen (NVS) G Protein-Coupled Receptor Assay for human Adrenergic, Beta 3 Receptor (Adrb3) (AID 2283262). In outline:
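Membranes from SK-N-MC cells pretreated with isoproterenol and 8-bromo-cAMP were used in a radioligand competitive displacement binding assay. Binding was read by filter-based scintillation counting 1 hour after dosing. Primary screening was in duplicate at 25 uM, with concentration series in follow-up.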

Test [2] has as its target human Histamine 1 Receptor (H1), HRH1 (gene 3269) (UniProt P35367). Briefly: NVS_GPCR_hH1: NovaScreen (NVS) G Protein-Coupled Receptor Assay for human Histamine 1 Receptor (H1) (AID 2283268). In outline: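 Cell-free radioligand displacement at human H1 receptor, 1 h, filter scintillation counting; primary screen 25 uM in duplicate, hits in concentration series; loss of binding fitted vs DMSO.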

The target of test [3] is human Neurokinin, NK2 Receptor, TACR2 (gene 6865) (UniProt P21452). Nature of the test: NVS_GPCR_hNK2: NovaScreen (NVS) G Protein-Coupled Receptor Assay for human Neurokinin, NK2 Receptor (AID 2283278).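 Note: actives reduce bound radioligand signal relative to DMSO baseline.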 In outline:
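Filter-based scintillation counting measured radioligand bound to receptor extracted from CHO cells, 4 hours after compound addition. Chemicals screened first at 25 uM in duplicate, with actives retested in concentration series relative to DMSO.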

Test [4] addresses Muscarinic acetylcholine receptor M3 (Homo sapiens) (UniProt P20309). Briefly: NVS_GPCR_hM3: NovaScreen (NVS) G Protein-Coupled Receptor Assay for human Muscarinic, M3 Receptor (AID 2283272). A digest of the protocol: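 Radioligand displacement binding on human M3 receptor in CHO-derived membranes, 1 h incubation, filter-based scintillation counting. Primary screen in duplicate at 25 uM; actives followed up in concentration series; loss of signal versus DMSO.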

The target of test [5] is Muscarinic acetylcholine receptor M2 (Homo sapiens) (UniProt P08172). Briefly: NVS_GPCR_hM2: NovaScreen (NVS) G Protein-Coupled Receptor Assay for human Muscarinic, M2 Receptor (AID 2283273). A digest of the protocol:
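Cell-free radioligand binding using membranes from CHO cells expressing the receptor; filter-based scintillation counting after 1 hour of compound exposure. Loss of specific binding relative to DMSO baseline; primary screen at 25 uM in duplicate, actives then run in concentration series.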

Test [6] deals with human Muscarinic, M4 Receptor, CHRM4 (gene 1132) (UniProt P08173). Briefly: NVS_GPCR_hM4: NovaScreen (NVS) G Protein-Coupled Receptor Assay for human Muscarinic, M4 Receptor (AID 2283274). In outline:
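Cell-free radioligand displacement using CHO-derived human M4 receptor protein, 1 h after dosing; bound radioactivity by filtration and scintillation counting. Primary screen single 25 uM duplicate, actives followed in concentration series.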

Test [7] has as its target Neuropeptide Y receptor type 2 (Homo sapiens) (UniProt P49146). Nature of the test: NVS_GPCR_hNPY2: NovaScreen (NVS) G Protein-Coupled Receptor Assay for human Neuropeptide Receptor Y2 (NPY2) (AID 2283277). In outline: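 Radioligand binding on membranes extracted from SK-N-MC cells, cell-free, read 1 h after dosing by filter-based scintillation counting. Loss of signal vs DMSO. Primary screen in duplicate at 25 uM; actives followed up in concentration-response up to 50 uM.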

The target of test [8] is Type-1 angiotensin II receptor (Homo sapiens) (UniProt P30556). Briefly: NVS_GPCR_hAT1: NovaScreen (NVS) G Protein-Coupled Receptor Assay for human Angiotensin II receptor type 1 (AT1) (AID 2283263). In outline:
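Membranes from KAN-TS cells; radioligand competitive displacement, 3 h, filtration and scintillation counting. Single-point duplicate screen at 25 uM, then concentration-response up to 50 uM for hits; loss of signal fitted versus DMSO.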

Test [9] concerns the target human Dopamine Receptor D2 (DRD2), DRD2 (gene 1813) (UniProt P14416). Briefly: NVS_GPCR_hDRD2s: NovaScreen (NVS) G Protein-Coupled Receptor Assay for human Dopamine Receptor D2 (DRD2) (AID 2283266). A digest of the protocol:
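Radioligand displacement used human DRD2 membranes extracted from CHO cells and was read by filter-based scintillation counting after 1.5 hours. Primary screening was in duplicate at 25 uM. Loss of signal versus DMSO was fitted, with concentration series in follow-up.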

Test [10] deals with human Thromboxane A2 Receptor (TXA2), TBXA2R (gene 6915) (UniProt P21731). Nature of the test: NVS_GPCR_hTXA2: NovaScreen (NVS) G Protein-Coupled Receptor Assay for human Thromboxane A2 Receptor (TXA2) (AID 2283282).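 Note: actives reduce bound radioligand signal relative to DMSO baseline.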 A digest of the protocol:
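Screening ran at 25 uM in duplicate, with concentration series for confirmed actives. Each test measures radioligand binding to human platelet protein after 1 h, cell-free, using filter-based scintillation detection of signal loss relative to DMSO.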

Test [11] concerns the target human Neurotensin Receptor (NTS), NTSR1 (gene 4923) (UniProt P30989). Nature of the test: NVS_GPCR_hNTS: NovaScreen (NVS) G Protein-Coupled Receptor Assay for human Neurotensin Receptor (NTS) (AID 2283279). In outline:
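Radioligand displacement on human NTSR1 protein from CHO cells, cell-free, 1 h, filter-based scintillation counting. Primary screen at 25 uM in duplicate; hits rerun in concentration-response up to 50 uM.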

The target in test [12] is human Leukotriene B4 Receptor 1 (LTB4-BLT1), LTB4R (gene 1241) (UniProt Q15722). Nature of the test: NVS_GPCR_hLTB4_BLT1: NovaScreen (NVS) G Protein-Coupled Receptor Assay for human Leukotriene B4 Receptor 1 (LTB4-BLT1) (AID 2283271). In outline: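 Radioligand displacement binding on receptor extracted from human neutrophils, cell-free, 1 h after dosing; filter-based scintillation counting. Primary screen in duplicate at 25 uM, actives retested in concentration-response up to 50 uM; loss of signal versus DMSO.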

In test [13] the target is Muscarinic acetylcholine receptor M1 (Homo sapiens) (UniProt P11229). Briefly: NVS_GPCR_hM1: NovaScreen (NVS) G Protein-Coupled Receptor Assay for human Muscarinic, M1 Receptor (AID 2283270). A digest of the protocol: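 Cell-free radioligand displacement using membrane protein extracted from CHO cells, read by filter-based scintillation counting 1 h after dosing. Loss of bound signal fitted versus DMSO; primary screen single concentration 25 uM in duplicate, actives followed by concentration series.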

Test [14] has as its target human Endothelin Receptor Type B (ETB), EDNRB (gene 1910) (UniProt P24530). Nature of the test: NVS_GPCR_hETB: NovaScreen (NVS) G Protein-Coupled Receptor Assay for human Endothelin Receptor Type B (ETB) (AID 2283267). A digest of the protocol:
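Human astrocytoma cell membranes; radioligand competitive binding read by filter scintillation counting 4 hours after dosing. Single-concentration duplicate screen at 25 uM, then singleton concentration-response up to 50 uM; loss of signal versus DMSO.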

The target of test [15] is D(1A) dopamine receptor (Homo sapiens) (UniProt P21728). Nature of the test: NVS_GPCR_hDRD1: NovaScreen (NVS) G Protein-Coupled Receptor Assay for human Dopamine Receptor D1 (DRD1) (AID 2283269). A digest of the protocol: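 HEK293-derived receptor preparation; radioligand competitive displacement; 1 h; filtration + scintillation counting. DMSO = negative control/baseline. Primary: 25 uM, duplicate; secondary: concentration–response for actives.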
Sequence of D(1A) dopamine receptor (Homo sapiens) (P21728 whole entry, looked up): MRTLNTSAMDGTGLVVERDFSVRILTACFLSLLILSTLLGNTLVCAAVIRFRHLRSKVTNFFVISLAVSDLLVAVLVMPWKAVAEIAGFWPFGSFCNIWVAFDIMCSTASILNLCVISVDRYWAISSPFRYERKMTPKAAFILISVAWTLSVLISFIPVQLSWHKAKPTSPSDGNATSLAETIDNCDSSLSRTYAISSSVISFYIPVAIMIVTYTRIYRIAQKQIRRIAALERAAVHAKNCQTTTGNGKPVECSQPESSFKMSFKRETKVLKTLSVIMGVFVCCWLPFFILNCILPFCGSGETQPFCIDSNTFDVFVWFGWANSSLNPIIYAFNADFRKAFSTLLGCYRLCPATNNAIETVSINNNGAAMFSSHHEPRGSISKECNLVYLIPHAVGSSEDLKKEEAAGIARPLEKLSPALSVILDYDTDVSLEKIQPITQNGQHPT

Test [16] deals with human Neuropeptide Receptor Y1 (NPY1), NPY1R (gene 4886) (UniProt P25929). Nature of the test: NVS_GPCR_hNPY1: NovaScreen (NVS) G Protein-Coupled Receptor Assay for human Neuropeptide Receptor Y1 (NPY1) (AID 2283276). In outline: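 Cell-free radioligand binding using receptor extracted from SK-N-MC cells, 1 h incubation, filter-based scintillation counting. Primary screen single concentration 25 uM in duplicate; actives followed in concentration series. Loss of bound signal scored versus DMSO.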
Sequence of human Neuropeptide Receptor Y1 (NPY1), NPY1R (gene 4886) (P25929 whole entry, looked up): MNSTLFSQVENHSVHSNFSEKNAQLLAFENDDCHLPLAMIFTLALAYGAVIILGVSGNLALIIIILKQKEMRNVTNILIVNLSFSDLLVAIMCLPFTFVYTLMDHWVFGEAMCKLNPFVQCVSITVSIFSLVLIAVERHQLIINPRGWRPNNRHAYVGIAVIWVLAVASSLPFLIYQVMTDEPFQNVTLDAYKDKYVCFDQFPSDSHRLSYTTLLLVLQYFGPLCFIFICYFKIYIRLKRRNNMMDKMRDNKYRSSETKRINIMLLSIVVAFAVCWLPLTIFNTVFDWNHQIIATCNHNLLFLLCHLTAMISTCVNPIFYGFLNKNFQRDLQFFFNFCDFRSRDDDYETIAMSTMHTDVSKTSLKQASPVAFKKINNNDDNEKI

Sequence of Muscarinic acetylcholine receptor M2 (Homo sapiens) (P08172 whole entry, looked up): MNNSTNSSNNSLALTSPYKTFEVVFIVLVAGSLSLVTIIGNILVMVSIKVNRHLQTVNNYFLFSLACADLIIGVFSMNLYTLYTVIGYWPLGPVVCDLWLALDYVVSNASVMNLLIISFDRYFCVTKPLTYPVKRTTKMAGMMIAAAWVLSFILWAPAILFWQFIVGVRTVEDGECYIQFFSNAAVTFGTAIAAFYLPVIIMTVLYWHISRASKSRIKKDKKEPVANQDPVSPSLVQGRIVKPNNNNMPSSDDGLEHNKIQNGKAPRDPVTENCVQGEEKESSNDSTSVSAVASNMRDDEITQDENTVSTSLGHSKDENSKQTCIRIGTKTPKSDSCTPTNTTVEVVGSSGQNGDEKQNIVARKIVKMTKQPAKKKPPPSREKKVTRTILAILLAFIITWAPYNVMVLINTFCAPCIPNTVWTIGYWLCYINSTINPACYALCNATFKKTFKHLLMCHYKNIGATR
Sequence of Muscarinic acetylcholine receptor M3 (Homo sapiens) (P20309 whole entry, looked up): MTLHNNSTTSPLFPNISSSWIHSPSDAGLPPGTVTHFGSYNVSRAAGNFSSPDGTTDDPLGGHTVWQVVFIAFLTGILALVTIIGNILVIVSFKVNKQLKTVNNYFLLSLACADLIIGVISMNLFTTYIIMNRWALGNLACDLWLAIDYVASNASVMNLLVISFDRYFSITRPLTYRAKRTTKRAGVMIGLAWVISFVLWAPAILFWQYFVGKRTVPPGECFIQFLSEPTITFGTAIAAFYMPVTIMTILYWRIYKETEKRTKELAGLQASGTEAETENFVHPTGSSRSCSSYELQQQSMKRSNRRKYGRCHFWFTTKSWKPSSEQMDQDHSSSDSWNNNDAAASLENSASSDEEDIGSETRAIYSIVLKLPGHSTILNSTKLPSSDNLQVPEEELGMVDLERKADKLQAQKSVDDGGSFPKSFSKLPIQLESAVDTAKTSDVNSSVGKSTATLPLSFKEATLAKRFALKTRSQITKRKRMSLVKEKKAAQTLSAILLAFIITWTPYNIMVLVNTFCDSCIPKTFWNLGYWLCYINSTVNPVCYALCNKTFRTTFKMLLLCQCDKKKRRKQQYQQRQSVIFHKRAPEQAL
Sequence of human Muscarinic, M4 Receptor, CHRM4 (gene 1132) (P08173 whole entry, looked up): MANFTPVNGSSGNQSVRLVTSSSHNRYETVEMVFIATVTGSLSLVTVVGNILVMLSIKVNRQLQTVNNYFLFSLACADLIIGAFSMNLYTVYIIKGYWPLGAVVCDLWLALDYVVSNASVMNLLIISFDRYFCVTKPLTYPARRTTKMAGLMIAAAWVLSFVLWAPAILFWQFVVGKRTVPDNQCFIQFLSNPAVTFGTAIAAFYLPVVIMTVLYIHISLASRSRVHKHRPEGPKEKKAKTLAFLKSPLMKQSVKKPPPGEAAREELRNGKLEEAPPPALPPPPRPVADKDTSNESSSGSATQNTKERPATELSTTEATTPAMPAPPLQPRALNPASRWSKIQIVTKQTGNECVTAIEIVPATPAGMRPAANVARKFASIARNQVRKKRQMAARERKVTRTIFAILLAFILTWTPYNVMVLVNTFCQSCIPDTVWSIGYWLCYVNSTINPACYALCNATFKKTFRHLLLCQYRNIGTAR
Sequence of human Histamine 1 Receptor (H1), HRH1 (gene 3269) (P35367 whole entry, looked up): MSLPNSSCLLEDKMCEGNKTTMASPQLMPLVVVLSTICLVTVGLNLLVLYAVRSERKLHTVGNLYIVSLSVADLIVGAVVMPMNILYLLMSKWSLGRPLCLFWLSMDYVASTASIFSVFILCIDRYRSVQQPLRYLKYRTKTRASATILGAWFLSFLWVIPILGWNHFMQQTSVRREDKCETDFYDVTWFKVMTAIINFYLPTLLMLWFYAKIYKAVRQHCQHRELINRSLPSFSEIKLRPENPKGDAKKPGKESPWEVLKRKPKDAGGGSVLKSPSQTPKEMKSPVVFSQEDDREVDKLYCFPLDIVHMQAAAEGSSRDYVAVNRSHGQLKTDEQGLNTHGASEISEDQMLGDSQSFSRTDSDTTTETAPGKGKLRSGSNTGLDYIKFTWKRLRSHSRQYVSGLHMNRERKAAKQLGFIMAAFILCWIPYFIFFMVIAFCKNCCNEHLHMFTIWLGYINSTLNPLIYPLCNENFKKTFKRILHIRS
Sequence of human Adrenergic, Beta 3 Receptor (Adrb3), ADRB3 (gene 155) (P13945 whole entry, looked up): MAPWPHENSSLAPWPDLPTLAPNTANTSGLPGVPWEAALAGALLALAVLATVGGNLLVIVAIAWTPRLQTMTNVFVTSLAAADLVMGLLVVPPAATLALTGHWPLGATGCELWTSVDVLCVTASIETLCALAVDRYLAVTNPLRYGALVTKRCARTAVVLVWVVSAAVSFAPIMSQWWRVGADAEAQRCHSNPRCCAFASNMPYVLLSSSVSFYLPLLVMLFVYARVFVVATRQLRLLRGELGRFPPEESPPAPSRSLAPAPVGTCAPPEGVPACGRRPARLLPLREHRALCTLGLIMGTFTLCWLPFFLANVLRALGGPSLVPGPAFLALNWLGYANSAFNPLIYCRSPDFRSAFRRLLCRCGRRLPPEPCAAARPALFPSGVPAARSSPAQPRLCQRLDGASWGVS
Sequence of human Dopamine Receptor D2 (DRD2), DRD2 (gene 1813) (P14416 whole entry, looked up): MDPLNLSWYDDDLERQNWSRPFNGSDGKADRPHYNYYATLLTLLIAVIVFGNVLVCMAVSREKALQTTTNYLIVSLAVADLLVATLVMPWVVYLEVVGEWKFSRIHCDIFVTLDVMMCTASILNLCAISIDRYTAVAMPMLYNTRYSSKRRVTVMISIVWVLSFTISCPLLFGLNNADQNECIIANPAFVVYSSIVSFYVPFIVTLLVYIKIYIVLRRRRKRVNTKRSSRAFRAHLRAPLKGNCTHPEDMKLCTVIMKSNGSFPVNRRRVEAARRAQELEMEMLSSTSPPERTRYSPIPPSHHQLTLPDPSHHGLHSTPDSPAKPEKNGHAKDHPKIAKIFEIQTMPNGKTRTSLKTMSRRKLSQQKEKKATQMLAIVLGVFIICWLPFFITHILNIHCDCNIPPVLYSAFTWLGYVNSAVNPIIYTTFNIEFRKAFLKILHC
Sequence of Type-1 angiotensin II receptor (Homo sapiens) (P30556 whole entry, looked up): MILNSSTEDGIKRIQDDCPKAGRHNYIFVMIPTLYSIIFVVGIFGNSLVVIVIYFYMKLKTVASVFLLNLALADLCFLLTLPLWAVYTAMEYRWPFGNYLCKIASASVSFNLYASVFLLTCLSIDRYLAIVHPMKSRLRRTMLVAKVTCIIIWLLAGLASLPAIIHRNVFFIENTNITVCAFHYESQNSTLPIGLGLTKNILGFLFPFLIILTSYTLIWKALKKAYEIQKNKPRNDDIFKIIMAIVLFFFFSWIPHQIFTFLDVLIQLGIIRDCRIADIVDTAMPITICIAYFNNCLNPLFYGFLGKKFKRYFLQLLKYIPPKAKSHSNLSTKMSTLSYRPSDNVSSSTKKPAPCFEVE
Sequence of human Neurotensin Receptor (NTS), NTSR1 (gene 4923) (P30989 whole entry, looked up): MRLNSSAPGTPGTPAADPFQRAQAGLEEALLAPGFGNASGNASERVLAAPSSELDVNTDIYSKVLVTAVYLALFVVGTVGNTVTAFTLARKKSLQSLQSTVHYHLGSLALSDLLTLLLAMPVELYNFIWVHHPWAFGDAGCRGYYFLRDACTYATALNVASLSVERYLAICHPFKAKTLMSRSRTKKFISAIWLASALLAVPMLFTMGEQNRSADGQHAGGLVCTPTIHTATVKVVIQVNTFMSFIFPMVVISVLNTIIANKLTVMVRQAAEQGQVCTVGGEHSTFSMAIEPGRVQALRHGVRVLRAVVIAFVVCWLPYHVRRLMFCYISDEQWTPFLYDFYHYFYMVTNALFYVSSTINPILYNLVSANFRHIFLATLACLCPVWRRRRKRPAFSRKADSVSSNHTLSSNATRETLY
Sequence of human Thromboxane A2 Receptor (TXA2), TBXA2R (gene 6915) (P21731 whole entry, looked up): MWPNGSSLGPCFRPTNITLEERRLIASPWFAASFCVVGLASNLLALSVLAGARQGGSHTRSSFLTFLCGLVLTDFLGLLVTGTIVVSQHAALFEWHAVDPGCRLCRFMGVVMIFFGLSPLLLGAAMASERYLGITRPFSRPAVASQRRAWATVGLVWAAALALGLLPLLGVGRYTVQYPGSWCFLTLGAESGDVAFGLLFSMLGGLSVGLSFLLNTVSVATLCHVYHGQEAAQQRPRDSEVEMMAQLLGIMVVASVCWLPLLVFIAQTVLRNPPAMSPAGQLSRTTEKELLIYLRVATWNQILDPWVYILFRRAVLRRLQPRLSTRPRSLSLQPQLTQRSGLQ

As to `CCOP(=O)(SC(C)CC)N1CCSC1=O` (stereo not given), the result in [1] and in test [2] was inactive.

For the compound `CCc1cccc(CC)c1N(COC)C(=O)CCl`, in test [3], the call was inactive.

Consider `C[Si](Cn1cncn1)(c1ccc(F)cc1)c1ccc(F)cc1`, for which the figures for the AC50 in test [4] and in test [6] were 11.6 µM (active) and 14.4 µM (active), respectively. Also, the compound was classed as inactive in [5].

For `CN1COCN(Cc2cnc(Cl)s2)C1=N[N+](=O)[O-]`, the compound was called inactive in test [4] and in [7].

On to `CCCOc1nn(C(=O)NS(=O)(=O)c2ccccc2C(=O)OC)c(=O)n1C`, for which, in test [8], the compound was called inactive.

With `CON=C(C(=O)OC)c1ccccc1CON=C(C)c1cccc(C(F)(F)F)c1`, in test [1], the result was inactive.

Turning to `CCOP(=S)(OCC)Oc1ccc([N+](=O)[O-])cc1`, the AC50 in [4] was 5.42 µM (active); in test [6], 7.24 µM (active).

`CN(C)C(=O)Nc1cccc(C(F)(F)F)c1`: the result in [9] and in [2] was inactive.

On to `FC(F)C(F)(F)OCC(Cn1cncn1)c1ccc(Cl)cc1Cl` (stereo not given), for which the result in test [6] and in test [10] was inactive.

On to `CC1=NNC(=O)N(/N=C/c2cccnc2)C1`, for which the outcome in test [6] and in test [11] was inactive.

In the case of `CCCCSP(=O)(SCCCC)SCCCC`, the compound was classed as inactive in [11].

On to `COc1ccc(C(=CC(=O)N2CCOCC2)c2ccc(Cl)cc2)cc1OC`, for which the result in test [12] was inactive.

In the case of `CCOP(=O)(NC(C)C)Oc1ccc(SC)c(C)c1` (stereo not given), the compound was called inactive in [13].

Take `CNC(=O)Oc1cccc2c1OC(C)(C)O2`: the compound was called inactive in test [14].

On to `COc1cccc(C(=O)NN(C(=O)c2cc(C)cc(C)c2)C(C)(C)C)c1C`, for which, in test [4], the AC50 is 0.429 µM (active). Also, the result in [5] was inactive.

For `CC(C)=CC1C(C(=O)OCN2C(=O)C3=C(CCCC3)C2=O)C1(C)C` (stereo not given), the AC50 in [15] is 6.68 µM (active).

On to `S=C1NCCN1`, for which the call in [9], in test [5] and in test [16] was inactive.

Take `N#CSCSC#N`: the results for the AC50 in test [8] and in test [16] were 14.9 µM (active) and 12.6 µM (active), respectively.

The term AC50 denotes the concentration giving half of the maximal activity seen.

(Values after PubChem BioAssay (EPA / NIEHS).)
